Laboratory results as given in PubChem BioAssay (NCATS).
Inconclusive results are not listed. The source made the active and inactive calls. Calls follow the shape of the dose curve; as a rule, active = well fitted inhibition curve with a large enough effect; inconclusive = small, poorly fitted or top-dose-only effect; inactive = flat fitted curve, though single readings scatter.

Experiment: qHTS for Inhibitors of Plasmodium falciparum (7G8) proliferation (AID 504316);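 also: 0% = DMSO vehicle and -100% = 0.29 µM artemisinin full kill; nearly all actives have a fitted effect of over 65% in size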
Settings: P. falciparum 7G8 in erythrocytes, SYBR Green DNA, 72 h; series mostly up to 6.7 µM; activity change, negative = inhibition: at the top concentration
Procedure, shortened: (§1)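 Parasite growth measured as SYBR Green DNA fluorescence (ex 485, em 535 nm) after overnight lysis following 72 h culture at 37 °C, 0.3% parasitemia, 2.5% hematocrit. Values normalized against DMSO and 0.29 uM artemisinin controls, with plate-stack correction.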

For O=C1c2cc(Br)ccc2O[C@@H](c2ccc3c(c2)OCO3)[C@@H]1O, which “activity change, negative = inhibition” value is on record?
The value was -1.62% (inactive).

Which “activity change, negative = inhibition” value does the source give for COC(=O)CCC(=O)OC1(C)C(=O)C2=CN(CC3CC3)C(c3ccc(OC)cc3)=CC2=C(Br)C1=O (stereo unspecified) here?
The value was -2.23% (inactive).

Which “activity change, negative = inhibition” value does the source give for CCCCC1=CC2=CC(=O)C(C)(OC(=O)CC)C(=O)C2=CN1CCN1CCOCC1 (stereo unspecified) here?
The value was 2.57% (inactive).

Which “activity change, negative = inhibition” value does the source give for C=CC[C@]1(C(=O)OC)C=C[C@H](C)[C@@H](c2ccccc2)N1C(=O)C(F)(F)F here?
Its value is 10.1% (inactive).

With COC(=O)[C@@H]1[C@H](CCc2ccccc2)NC(=O)N(Cc2ccccc2)[C@@H]1C as the compound, how does the “activity change, negative = inhibition” value read?
Its value is -11.9% (inactive).

For COC(=O)C1=C(C(=O)OC)[C@@H]2N(C)c3ccccc3[C@@]23C[C@@H](C(=O)OC)N(S(=O)(=O)c2ccc(C)cc2)C3=N1, which “activity change, negative = inhibition” value is on record?
Its value is -13.3% (inactive).

Which “activity change, negative = inhibition” value does the source give for COc1ccc(N2C=C3C(=O)C(C)(OC(=O)CCc4ccccc4)C(=O)C=C3C=C2c2ccc(C#N)cc2)cc1 (stereo unspecified) here?
The value was 1.21% (inactive).

Which “activity change, negative = inhibition” value does the source give for CC1(OC(=O)c2ccc(Cl)nc2)C(=O)C=C2C=C(C3CC3)OC=C2C1=O (stereo unspecified) here?
Its value is -15% (inactive).

Which Potency does the source give for COC(=O)CCCC1=CC2=CC(=O)C(C)(OC(=O)c3cccs3)C(=O)C2=CN1CCCCO (stereo unspecified) here?
The Potency was “inactive”.

Which “activity change, negative = inhibition” value does the source give for COCCN1C(=O)N[C@@H](c2ccccc2)[C@@H](C(=O)OC)[C@H]1C here?
The value was -1.97% (inactive).

With COCCN1C=C2C(=O)C(C)(OC(=O)CCC(=O)OC)C(=O)C(Br)=C2C=C1c1ccc(OC)cc1 (stereo unspecified) as the compound, how does the “activity change, negative = inhibition” value read?
Its value is -0.635% (inactive).

Experiment: qHTS for Inhibitors of Plasmodium falciparum (HB3) proliferation (AID 504318);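 also: 0% = DMSO vehicle and -100% = artemisinin control; nearly all actives have a fitted effect of over 60% in size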
Settings: P. falciparum HB3 in erythrocytes, SYBR Green DNA, 72 h; series mostly up to 7.21 µM; activity change, negative = inhibition: at the top concentration
Procedure, shortened: as §1

With COC(=O)C1=C(C(=O)OC)[C@@H]2N(C)c3ccc(OC)cc3[C@@]23C[C@@H](C(=O)OC)N(C(=O)C2CCC2)C3=N1 as the compound, how does the “activity change, negative = inhibition” value read?
Its value is -7.93% (inactive).

For CC#CCN1C(=O)N[C@@H](c2ccccc2)C(C(=O)OC)=C1C, which “activity change, negative = inhibition” value is on record?
The value was -4.44% (inactive).

For COCCN1C(=O)N(C)[C@@H](c2ccccc2)C(C(C)=O)=C1C, which “activity change, negative = inhibition” value is on record?
The value was -9.35% (inactive).

Which “activity change, negative = inhibition” value does the source give for COC(=O)C1=C(C(=O)OC)[C@@H]2N(C)c3ccccc3[C@@]23C[C@@H](CO)N=C3N1 here?
The value was 5.03% (inactive).

With COc1ccc(C2=CC3=C(Br)C(=O)C(C)(OC(=O)c4cnc5ccccc5n4)C(=O)C3=CO2)cc1 (stereo unspecified) as the compound, how does the “activity change, negative = inhibition” value read?
Its value is 8.89% (inactive).

With COC(=O)N[C@H](CC(C)=O)c1ccc(Cl)cc1 as the compound, how does the “activity change, negative = inhibition” value read?
The value was 3.7% (inactive).

For CC(C)OCCCN1C=C2C(=O)C(C)(OC(=O)CCc3ccccc3)C(=O)C=C2C=C1c1ccc(C#N)cc1 (stereo unspecified), which “activity change, negative = inhibition” value is on record?
The value was -3.89% (inactive).

With CCOC(=O)CNC(=O)O[C@@H]1C(=O)c2cc(OC)ccc2O[C@H]1c1ccc(OC)c(Br)c1 as the compound, how does the “activity change, negative = inhibition” value read?
Its value is -13.6% (inactive).

With COC/C=C/C1=CC2=CC(=O)C(C)(OC(=O)c3cnc4ccccc4n3)C(=O)C2=CN1CC(C)C (stereo unspecified) as the compound, how does the “activity change, negative = inhibition” value read?
Its value is -3.75% (inactive).

Which “activity change, negative = inhibition” value does the source give for CC1(OC(=O)CCc2ccccc2)C(=O)C=C2C=C(c3ccc(C#N)cc3)N(C3CC3)C=C2C1=O (stereo unspecified) here?
The value was -5.47% (inactive).

For COC/C=C/C1=CC2=CC(=O)C(C)(OC(=O)c3cnc4ccccc4n3)C(=O)C2=CN1c1ccccc1 (stereo unspecified), which “activity change, negative = inhibition” value is on record?
The value was 0.412% (inactive).

Which “activity change, negative = inhibition” value does the source give for CC[C@H](C)[C@@H](NC(=O)O[C@@H]1C(=O)c2cc(Br)ccc2O[C@H]1c1cccc(OC)c1)C(=O)OC here?
The value was -2.24% (inactive).

With COC(=O)CCC(=O)OC1(C)C(=O)C2=CN(CC(C)C)C(c3ccc(OC)cc3)=CC2=C(Br)C1=O (stereo unspecified) as the compound, how does the “activity change, negative = inhibition” value read?
The value was 1.21% (inactive).

With CCOC(=O)CN1C(=O)NC(c2cccc(C(F)(F)F)c2)C(C(C)=O)=C1C (stereo unspecified) as the compound, how does the “activity change, negative = inhibition” value read?
The value was 3.63% (inactive).

Which “activity change, negative = inhibition” value does the source give for CCOC(=O)CN1C(=O)N[C@@H](c2cccs2)C(C(=O)OC)=C1C here?
Its value is 4.96% (inactive).

For CCN1C(=O)NC(c2ccc(Br)cc2)C(C(=O)OC)=C1C (stereo unspecified), which “activity change, negative = inhibition” value is on record?
The value was -0.897% (inactive).

For COC(=O)C1=C(C)N(Cc2ccccc2)C(=O)N[C@H]1c1ccc(Br)cc1, which “activity change, negative = inhibition” value is on record?
The value was 0.386% (inactive).

With CC1(OC(=O)CCc2ccccc2)C(=O)C=C2C=C3CCCN3C=C2C1=O (stereo unspecified) as the compound, how does the “activity change, negative = inhibition” value read?
Its value is -9.56% (inactive).

With COC(=O)CCCC1=CC2=CC(=O)C(C)(OC(=O)c3cccs3)C(=O)C2=CN1c1ccc(CO)cc1 (stereo unspecified) as the compound, how does the “activity change, negative = inhibition” value read?
The value was -2.49% (inactive).

For COC(=O)C1=C(C(=O)OC)[C@@H]2N(Cc3ccccc3)c3ccccc3[C@@]23C[C@@H](C(=O)OC)N(C(=O)NCCBr)C3=N1, which “activity change, negative = inhibition” value is on record?
The value was -3.39% (inactive).

Which “activity change, negative = inhibition” value does the source give for COC(=O)C1=C(C(=O)OC)[C@@H]2N(C)c3ccccc3[C@@]23C[C@@H](CO)N(C(=O)c2ccco2)C3=N1 here?
Its value is -0.246% (inactive).

With COC(=O)C1=C(C)N(Cc2ccccc2)C(=O)N[C@H]1c1cccs1 as the compound, how does the “activity change, negative = inhibition” value read?
The value was -4.03% (inactive).

Which “activity change, negative = inhibition” value does the source give for COC/C=C/C1=CC2=CC(=O)C(C)(OC(=O)c3cnc4ccccc4n3)C(=O)C2=CN1C1CCCCC1 (stereo unspecified) here?
The value was -4.04% (inactive).

For CC(C)C(=O)N[C@@H]1CCCN1C(=O)C=Cc1ccccc1, which “activity change, negative = inhibition” value is on record?
Its value is 3.31% (inactive).

Which “activity change, negative = inhibition” value does the source give for CCCCC1=CC2=C(c3ccco3)C(=O)C(C)(OC(=O)c3ccc(OC)cc3)C(=O)C2=CN1CC(C)C (stereo unspecified) here?
Its value is 2.94% (inactive).

With COC(=O)CCCC1=CC2=CC(=O)C(C)(OC(=O)c3cccs3)C(=O)C2=CN1Cc1ccc2c(c1)OCO2 (stereo unspecified) as the compound, how does the “activity change, negative = inhibition” value read?
Its value is -7.32% (inactive).

With COC(=O)C1=C(C(=O)OC)[C@@H]2N(C)c3ccccc3[C@@]23C[C@@H](C(=O)OC)N(S(=O)(=O)c2ccc(C#N)cc2)C3=N1 as the compound, how does the “activity change, negative = inhibition” value read?
The value was -0.647% (inactive).

Which “activity change, negative = inhibition” value does the source give for CC1(OC(=O)CCc2ccccc2)C(=O)C=C2C=C(c3ccc(C#N)cc3)N(CCc3ccccn3)C=C2C1=O (stereo unspecified) here?
Its value is -3.49% (inactive).

For COC/C=C/C1=CC2=CC(=O)C(C)(OC(=O)c3cnc4ccccc4n3)C(=O)C2=CN1C(CO)CO (stereo unspecified), which “activity change, negative = inhibition” value is on record?
Its value is 3.54% (inactive).

For O=C1c2cc(Br)ccc2O[C@@H](c2ccc3c(c2)OCO3)[C@@H]1O, which “activity change, negative = inhibition” value is on record?
Its value is -2.42% (inactive).

For COC(=O)CCC(=O)OC1(C)C(=O)C2=CN(CC3CC3)C(c3ccc(OC)cc3)=CC2=C(Br)C1=O (stereo unspecified), which “activity change, negative = inhibition” value is on record?
Its value is -9.49% (inactive).

For CCCCC1=CC2=CC(=O)C(C)(OC(=O)CC)C(=O)C2=CN1CCN1CCOCC1 (stereo unspecified), which “activity change, negative = inhibition” value is on record?
The value was -1.75% (inactive).

Which “activity change, negative = inhibition” value does the source give for C=CC[C@]1(C(=O)OC)C=C[C@H](C)[C@@H](c2ccccc2)N1C(=O)C(F)(F)F here?
Its value is -0.285% (inactive).

With COC(=O)[C@@H]1[C@H](CCc2ccccc2)NC(=O)N(Cc2ccccc2)[C@@H]1C as the compound, how does the “activity change, negative = inhibition” value read?
The value was 1.35% (inactive).

For COC(=O)C1=C(C(=O)OC)[C@@H]2N(C)c3ccccc3[C@@]23C[C@@H](C(=O)OC)N(S(=O)(=O)c2ccc(C)cc2)C3=N1, which “activity change, negative = inhibition” value is on record?
The value was -4.22% (inactive).

With COc1ccc(N2C=C3C(=O)C(C)(OC(=O)CCc4ccccc4)C(=O)C=C3C=C2c2ccc(C#N)cc2)cc1 (stereo unspecified) as the compound, how does the “activity change, negative = inhibition” value read?
The value was -0.948% (inactive).

With CC1(OC(=O)c2ccc(Cl)nc2)C(=O)C=C2C=C(C3CC3)OC=C2C1=O (stereo unspecified) as the compound, how does the “activity change, negative = inhibition” value read?
The value was 4.79% (inactive).

Which Potency does the source give for COC(=O)CCCC1=CC2=CC(=O)C(C)(OC(=O)c3cccs3)C(=O)C2=CN1CCCCO (stereo unspecified) here?
The Potency was “inactive”.

Which “activity change, negative = inhibition” value does the source give for COCCN1C(=O)N[C@@H](c2ccccc2)[C@@H](C(=O)OC)[C@H]1C here?
The value was -3.2% (inactive).

With COCCN1C=C2C(=O)C(C)(OC(=O)CCC(=O)OC)C(=O)C(Br)=C2C=C1c1ccc(OC)cc1 (stereo unspecified) as the compound, how does the “activity change, negative = inhibition” value read?
The value was -10.9% (inactive).
